From article PMC8222333, “AsCas12a ultra nuclease facilitates the rapid generation of therapeutic cell medicines” come the findings set out here.

B1: CGCA (dsDNA)
DNA 1: GCTATCTAGTGCTCAGTACGCACTGCGCAAGGAAACTTCTGGCAGGACCAGGTCATGAGATCGGAAGAGCACACGTCTGAACTCCAGTCA
DNA 2: TGACTGGAGTTCAGACGTGTGCTCTTCCGATCTCATGACCTGGTCCTGCCAGAAGTTTCCTTGCGCAGTGCGTACTGAGCACTAGATAGC
RNA: AAUUUCUACUCUUGUAGAUAGGAAACUUCUGGCAGGACC
B2: CTAC (dsDNA)
DNA 1: B1 DNA 1 with G27T, C28A, A29C
DNA 2: B1 DNA 2 with T62G, G63T, C64A
RNA: B1 RNA
B3: CGCC (dsDNA)
DNA 1: B1 DNA 1 with A29C
DNA 2: B1 DNA 2 with T62G
RNA: B1 RNA
B4: CGGA (dsDNA)
DNA 1: B1 DNA 1 with C28G
DNA 2: B1 DNA 2 with G63C
RNA: B1 RNA
B5: GACC (dsDNA)
DNA 1: B1 DNA 1 with C26G, G27A, A29C
DNA 2: B1 DNA 2 with T62G, C64T, G65C
RNA: B1 RNA
B6: GAAA (dsDNA)
DNA 1: B1 DNA 1 with C26G, G27A, C28A
DNA 2: B1 DNA 2 with G63T, C64T, G65C
RNA: B1 RNA
B7: CGGT (dsDNA)
DNA 1: B1 DNA 1 with C28G, A29T
DNA 2: B1 DNA 2 with T62A, G63C
RNA: B1 RNA
B8: CTGG (dsDNA)
DNA 1: B1 DNA 1 with G27T, C28G, A29G
DNA 2: B1 DNA 2 with T62C, G63C, C64A
RNA: B1 RNA
B9: CGGC (dsDNA)
DNA 1: B1 DNA 1 with C28G, A29C
DNA 2: B1 DNA 2 with T62G, G63C
RNA: B1 RNA
B10: CGCG (dsDNA)
DNA 1: B1 DNA 1 with A29G
DNA 2: B1 DNA 2 with T62C
RNA: B1 RNA
B11: CTGC (dsDNA)
DNA 1: B1 DNA 1 with G27T, C28G, A29C
DNA 2: B1 DNA 2 with T62G, G63C, C64A
RNA: B1 RNA
B12: GACA (dsDNA)
DNA 1: B1 DNA 1 with C26G, G27A
DNA 2: B1 DNA 2 with C64T, G65C
RNA: B1 RNA
B13: GAAG (dsDNA)
DNA 1: B1 DNA 1 with C26G, G27A, C28A, A29G
DNA 2: B1 DNA 2 with T62C, G63T, C64T, G65C
RNA: B1 RNA
B14: CTCG (dsDNA)
DNA 1: B1 DNA 1 with G27T, A29G
DNA 2: B1 DNA 2 with T62C, C64A
RNA: B1 RNA
B15: GAAC (dsDNA)
DNA 1: B1 DNA 1 with C26G, G27A, C28A, A29C
DNA 2: B1 DNA 2 with T62G, G63T, C64T, G65C
RNA: B1 RNA
B16: GAAT (dsDNA)
DNA 1: B1 DNA 1 with C26G, G27A, C28A, A29T
DNA 2: B1 DNA 2 with T62A, G63T, C64T, G65C
RNA: B1 RNA
B17: CGCT (dsDNA)
DNA 1: B1 DNA 1 with A29T
DNA 2: B1 DNA 2 with T62A
RNA: B1 RNA

Numbering of substitutions follows the chain as printed.
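Also: relative affinity from the bound to unbound sequence frequency ratio in Spec-seq.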

The target of one assay is dAsCas12a S542R (Acidaminococcus sp., UniProt U2UMQ6 1-1307, S542R;D908A;E993A;D1235A). Description: Spec-seq (native PAGE EMSA with sequencing of bound and unbound); 25 mM Tris-HCl pH 7.4, 150 mM KCl, 5 mM MgCl2, 10% glycerol, 1 mM DTT, 40 ng/uL salmon sperm DNA; 400 nM Cas12a, 480 nM crRNA, 50 nM library, 37 C 1 h; native PAGE at room temperature; high values mean tight binding. The following applies: protein: recombinant.
As for B1, the binding signal is -8.48 lnKA.

As for B2, the binding signal was -8.27 lnKA.

For B3, the binding signal was -8.54 lnKA.

For B4, the binding signal was -8.76 lnKA.

As to B5, the binding signal is -8.46 lnKA.

For the molecule B6, the binding signal is -8.7 lnKA.

With B7, the binding signal is -8.62 lnKA.

On to B8, for which the binding signal was -8.46 lnKA.

Take B9: the binding signal was -8.51 lnKA.

Take B10: the binding signal was -8.29 lnKA.

Regarding B11, the binding signal is -8.71 lnKA.

On to B12, for which the binding signal is -8.67 lnKA.

On to B13, for which the binding signal was -8.23 lnKA.

For B14, the binding signal is -6.92 lnKA.

B15: the binding signal was -8.59 lnKA.

As to B16, the binding signal is -8.54 lnKA.

With B17, the binding signal is -8.52 lnKA.

In the next assay the target is d-enCas12a (Acidaminococcus sp., UniProt U2UMQ6 1-1307, E174R;S542R;K548R;D908A;E993A;D1235A). Described as above. The following applies: protein: recombinant.
For B1, the binding signal is -2.19 lnKA.

As for B2, the binding signal was -4.66 lnKA.

With B3, the binding signal is -1.48 lnKA.

Consider B4, for which the binding signal was -5.73 lnKA.

As to B5, the binding signal was -3.91 lnKA.

In the case of B6, the binding signal is -5.87 lnKA.

With B7, the binding signal is -5.84 lnKA.

Regarding B8, the binding signal was -5.9 lnKA.

As for B9, the binding signal was -5.63 lnKA.

B10: the binding signal is -3.31 lnKA.

Turning to B11, the binding signal is -5.32 lnKA.

In the case of B12, the binding signal was -4.44 lnKA.

B13: the binding signal was -5.82 lnKA.

With B14, the binding signal is -3.29 lnKA.

As to B15, the binding signal was -5.9 lnKA.

As for B16, the binding signal is -5.79 lnKA.

With B17, the binding signal is -4.5 lnKA.

The next assay concerns the target d-enCas12a-Ultra (Acidaminococcus sp., UniProt U2UMQ6 1-1307, E174R;S542R;K548R;M537R;F870L;D908A;E993A;D1235A). Described as above. Conditions: protein: recombinant.
Consider B1, for which the binding signal was -0.537 lnKA.

B2: the binding signal is -1.69 lnKA.

For the molecule B3, the binding signal was -0.384 lnKA.

B4: the binding signal is -3.26 lnKA.

On to B5, for which the binding signal is -1.34 lnKA.

In the case of B6, the binding signal is -3.36 lnKA.

As to B7, the binding signal was -3.41 lnKA.

Regarding B8, the binding signal is -3.29 lnKA.

With B9, the binding signal is -3.15 lnKA.

With B10, the binding signal was -0.79 lnKA.

Regarding B11, the binding signal is -2.48 lnKA.

Consider B12, for which the binding signal was -1.74 lnKA.

B13: the binding signal is -3.51 lnKA.

As to B14, the binding signal is -0.685 lnKA.

On to B15, for which the binding signal was -3.33 lnKA.

In the case of B16, the binding signal is -3.39 lnKA.

B17: the binding signal was -1.29 lnKA.
